Reference: PubChem BioAssay AID1671192 (National Center for Advancing Translational Sciences (NCATS), 2021)
Records with an inconclusive call do not appear. Activity calls are given as the source filed them. Calls follow the shape of the dose curve; as a rule, active = well fitted curve in the direction sought with a large enough effect; inconclusive = small, poorly fitted or top-dose-only effect, or another doubt; inactive = no such curve, though single readings can be large or run the other way.

target: Polyunsaturated fatty acid lipoxygenase ALOX15 (Homo sapiens) (UniProt P16050); assay: Counterscreen qHTS for inhibitors of human arachidonate 12S-lipoxygenase (ALOX12): ALOX15 Assay; settings: purified ALOX15 enzyme activity; series mostly up to 110 µM
Sequence (P16050 whole entry, looked up): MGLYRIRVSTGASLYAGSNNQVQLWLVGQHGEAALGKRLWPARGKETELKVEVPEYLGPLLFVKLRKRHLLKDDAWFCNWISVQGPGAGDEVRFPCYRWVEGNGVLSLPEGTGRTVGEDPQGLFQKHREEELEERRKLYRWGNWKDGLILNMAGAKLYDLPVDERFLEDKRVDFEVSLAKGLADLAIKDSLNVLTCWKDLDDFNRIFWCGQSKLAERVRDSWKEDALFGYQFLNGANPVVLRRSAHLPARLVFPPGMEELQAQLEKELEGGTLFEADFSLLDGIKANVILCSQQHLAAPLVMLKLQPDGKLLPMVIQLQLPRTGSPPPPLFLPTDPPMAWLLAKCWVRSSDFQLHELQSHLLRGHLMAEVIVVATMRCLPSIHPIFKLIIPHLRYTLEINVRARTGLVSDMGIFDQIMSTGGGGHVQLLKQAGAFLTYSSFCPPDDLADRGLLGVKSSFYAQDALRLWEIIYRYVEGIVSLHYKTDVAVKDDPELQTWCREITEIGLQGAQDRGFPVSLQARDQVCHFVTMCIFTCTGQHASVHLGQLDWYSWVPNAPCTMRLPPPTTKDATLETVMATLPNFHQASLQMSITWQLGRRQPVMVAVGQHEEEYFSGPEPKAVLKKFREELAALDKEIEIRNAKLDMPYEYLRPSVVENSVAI
How it was run: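 Purified human ALOX15 (15hLO-1) at 40 nM in 25 mM HEPES, 0.01% Triton X-100, pH 7.5, preincubated with compound 15 min at RT. Then 50 uM arachidonic acid for 30 min; hydroperoxide detected by Fe-xylenol orange as the 573/405 nm absorbance ratio.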

Compound | outcome
O=C1NCc2ccccc2CC12CCCN2Cc1cnc2ccccc2c1 (stereo not drawn) | inactive
CN1CCCC2(Cc3ccccc3CN(C(=O)c3ccc(Cl)cc3)C2)C1 (stereo not drawn) | inactive
COc1ccc(CN2CCCC3(Cc4ccccc4CNC3=O)C2)cc1 (stereo not drawn) | inactive
Cc1noc(C)c1C(=O)N1CCN(c2ccc(Cl)nn2)C(=O)C1 | inactive
FC(F)(F)c1cccc(C2=NOC3(CCN(Cc4ccsc4)C3)C2)c1 (stereo not drawn) | inactive
CCC(CO)Nc1ncnc2c1CN(C1CCCNC1)C(=O)CN2C (stereo not drawn) | inactive
CNCc1ccccc1Cl | inactive
CN1CC(=O)N(C2CCCNC2)Cc2c(NC3CCC3)ncnc21 (stereo not drawn) | inactive
COc1ccc(-n2nc3n(c2=O)CCN(C(=O)c2ccccn2)C3)cc1 | inactive
Fc1ccc(CN2CCC3(CC(c4cccc(C(F)(F)F)c4)=NO3)C2)cc1 (stereo not drawn) | inactive
CCc1nc2c(c(-c3ccc(OC)cc3)n1)CCN(Cc1ccc(C(F)(F)F)cc1)CC2 | inactive
CN1CC(=O)N(C2CCCNC2)Cc2c1ncnc2N1CCSCC1 (stereo not drawn) | inactive
CCOc1cccc(CN2CCCC23Cc2ccccc2CNC3=O)c1 (stereo not drawn) | inactive
N#Cc1ccc(CN2CC(Oc3ccc(F)cc3F)C2)cc1 | inactive
NC(Cc1ccccc1)C(=O)N1CCC2(CC1)CN(C(=O)c1ccc(Cl)cc1)CCO2 (stereo not drawn) | inactive
O=C1NCc2ccccc2CC12CCCN2Cc1ccc(OC(F)(F)F)cc1 (stereo not drawn) | inactive
CC(CO)Nc1ncnc2c1CN(C1CCCNC1)C(=O)CN2C (stereo not drawn) | inactive
CN(C)CCCC(=O)N1Cc2ccccc2CC2(CCCCN2CC2CCNCC2)C1 (stereo not drawn) | inactive
Cc1ccc(C(=O)N2CCCC3(CC(c4cccnc4)=NO3)C2)cc1 (stereo not drawn) | inactive

Compound | outcome
CNCc1cccn1C | inactive
CC(=O)NCC(=O)N1Cc2ccccc2CC2(CCCN(CC3CCNC3)C2)C1 (stereo not drawn) | inactive
CCC(=O)N1Cc2ccccc2CC2(CCN(Cc3ccncc3)CC2)C1 | inactive
Cn1nc(C2CCNC2)c2c(C(=O)NCc3ccncc3)cc(C3CC3)nc21 (stereo not drawn) | inactive
O=C1NC2(Cc3ccccc31)CN(C(=O)c1ccccc1)C2 | inactive
CC(C)NC(=O)N1CCC(c2nnc3n2CCNC3)CC1 | inactive
O=C(NC1CCNCC1)c1cc(C2CC2)nc2onc(C3CCCN3)c12 (stereo not drawn) | inactive
O=C(N1CCOCC1)N1CCN(c2ccc(Cl)nn2)C(=O)C1 | inactive
O=C(c1ccccc1)N1CCn2c(nn(-c3cccc(Cl)c3)c2=O)C1 | inactive
NCc1cccc(-c2ccsc2)c1 | inactive
CC(=O)NCCCC(=O)N1CCOC2(CCN(C(=O)CCCN)CC2)C1 | inactive
CCN(c1ccc2c(c1)OCO2)C1CN(C(=O)OC(C)(C)C)C1 | inactive
CCOC(=O)N1CCC(NC)CC1 | inactive
C[S+](=O)([O-])N1Cc2ccccc2CC2(CCN(CC3CCNC3)CC2)C1 (stereo not drawn) | inactive
Cn1nc(C2CCCNC2)c2c(C(=O)NC3CC3)cc(C3CC3)nc21 (stereo not drawn) | inactive
CCNc1ncnc2c1CN(C1CCNC1)C(=O)CN2C (stereo not drawn) | inactive
CNCc1cccc(Oc2ccccc2)c1 | inactive
COc1ccc(-c2nc(C3CC3)nc3c2CCN(Cc2ccc(C#N)cc2)CC3)cc1 | inactive
COc1ccc(CNc2ncnc3c2CN(C2CCCNCC2)C(=O)CN3C)cc1 (stereo not drawn) | inactive
